Assay outcomes deposited in PubChem BioAssay by Broad Institute.
Only some compounds are listed: those with a hit (about 1.4% of all), similar ones and a draw of the others.
PGC1a acetyl inh – PGC1a acetylation modulation, inhibitor mode | U2OS PGC1a acetylation, AlphaScreen anti-acetyl-lysine; with virally co-expressed GCN5 acetyltransferase | inhibition, % at 15.6 µM | actives 0.17% (n = 350,000);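 active = every replicate shows inhibition of at least 40%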;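 also: 0% = neutral control wells and 100% = positive control wells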
MLL AF4-AF9 inh – MLL-AF4/AF9 protein interaction inhibition | P42568 | AlphaScreen, biotin-AF4 peptide binding to FLAG-AF9 | inhibition, % at 10 µM | actives 0.47% (n = 350,000) | AID 651704;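 active = every replicate reaching a set inhibition limit, whatever the replicate mean, cut at about 25% in these data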;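 also: 0% = plate neutral control median and 100% = total signal loss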
GSIS activator – primary screen for activators of insulin secretion dependent on glucose, INS-1E cells, GLuc reporter luminescence; actives 0.61% (n = 370,000); AID 743287; activation, % at 16.6 µM; INS-1E GLuc reporter insulin secretion, 2-3 h;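 active = lowest replicate activation of at least 40%, so every replicate reaches that level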;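 also: 0% = median of neutral control wells and 100% = median of IBMX positive control wells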
RAD52 inh – RAD52 (human) annealing inhibition | inhibition, % at 18.7 µM | P43351 | actives 0.46% (n = 360,000) | recombinant RAD52 DNA annealing, FRET fluorescence;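 active = every replicate showing at least 50% inhibition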
ERAP1 inh – ERAP1 (human) enzyme inhibition | Q9NZ08 | actives 0.15% (n = 340,000) | recombinant ERAP1, Leu-AMC fluorescence, 60 min | inhibition, % at 10.7 µM | AID 652197;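 active = mean replicate inhibition of at least 30%, or all replicates individually reaching that 30% level; inactive = mean below 30% and not every replicate reaching it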;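 also: 0% = neutral control wells and 100% = L-leucinethiol positive control wells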
RAD54 branch – RAD54 (human) branch migration inhibition; Q92698; RAD54 Holliday junction branch migration, FAM/BHQ fluorescence; inhibition, % at 10.4 µM; actives 0.14% (n = 360,000); AID 602329;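 active = mean normalized replicate activity at least 40 and at least half of replicates scoring 40 or more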;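 also: 0% = median of neutral control wells and 100% = median of positive control wells; inhibitors cause a drop in the FAM fluorescence signal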
Target sequence (Q92698 whole entry, looked up): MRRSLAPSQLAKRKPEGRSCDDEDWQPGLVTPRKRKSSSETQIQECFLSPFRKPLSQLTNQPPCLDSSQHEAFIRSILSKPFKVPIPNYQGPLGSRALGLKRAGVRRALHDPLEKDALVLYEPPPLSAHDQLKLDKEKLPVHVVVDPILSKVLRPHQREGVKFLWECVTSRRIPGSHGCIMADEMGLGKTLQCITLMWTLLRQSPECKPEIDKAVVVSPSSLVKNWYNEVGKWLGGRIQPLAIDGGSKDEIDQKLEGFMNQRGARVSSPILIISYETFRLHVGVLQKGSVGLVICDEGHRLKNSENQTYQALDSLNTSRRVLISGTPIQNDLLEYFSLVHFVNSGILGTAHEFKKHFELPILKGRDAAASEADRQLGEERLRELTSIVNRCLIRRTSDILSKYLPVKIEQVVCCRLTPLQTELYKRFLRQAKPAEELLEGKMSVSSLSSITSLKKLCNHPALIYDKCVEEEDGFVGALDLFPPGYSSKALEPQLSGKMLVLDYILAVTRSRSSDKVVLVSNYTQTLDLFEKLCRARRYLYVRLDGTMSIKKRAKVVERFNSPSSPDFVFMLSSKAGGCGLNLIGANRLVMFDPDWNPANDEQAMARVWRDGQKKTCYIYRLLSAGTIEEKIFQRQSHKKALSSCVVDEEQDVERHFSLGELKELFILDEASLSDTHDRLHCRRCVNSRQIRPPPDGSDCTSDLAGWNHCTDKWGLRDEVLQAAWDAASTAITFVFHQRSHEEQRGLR
* hit, by the source's call; i = inactive; · = no result shown; ! = not confirmed by another sample.

SMILES | PGC1a acetyl inh | MLL AF4-AF9 inh | GSIS activator | RAD52 inh | ERAP1 inh | RAD54 branch
C/C=C/c1ccc(C2[C@H]3CNC[C@@H]2N3Cc2cc(-c3ccccc3)on2)cc1 (stereo partly drawn) | -23.6 | 8.7 | 71.6*! | 52.0*! | -0.9 | ·
CCCc1cn([C@H]2C[C@@H]3O[C@H](CO)CC[C@@H]3O[C@@H]2CCc2ccc(-c3ccccc3C#N)cc2)nn1 | -16.2 | -1.1 | · | 1.1 | -0.2 | ·
Nc1nnc(SCc2nc3scc(-c4ccccc4)c3c(=O)[nH]2)s1 | 2.9 | -2.5 | -14.7 | -180.1 | · | ·
O=C(Nc1ccc(F)cc1)N1CCCCN2[C@H](CO)[C@H](c3ccc(-c4ccccc4F)cc3)[C@H]2C1 | -41.3 | 10.8 | · | 59.9* | -1.5 | 6.0
COc1ccccc1N/N=C/c1c(CO)cnc(C)c1O | -15.2 | · | -16.9 | · | · | -7.4
O=C(C[C@H]1CC[C@@H]2[C@H](COC[C@@H](O)CN2C(=O)Nc2ccc(Cl)c(Cl)c2)O1)NCc1ccc(Cl)cc1 | 3.6 | -0.8 | -33.0 | -10.7 | -1.3 | -22.2
COc1ccc(OC)c(NC(=O)CN=[N+]=[N-])c1 | 2.1 | -1.4 | · | 11.8 | -1.4 | ·
Cc1nc(C(Cl)(Cl)Cl)nc2[nH]ccc(=O)c12 | · | 0.6 | 130.0* | -30.9 | 0.9 | ·
O=C1C=C(NCc2ccco2)CCC1 | -3.4 | 1.8 | 5.2 | -10.1 | 1.5 | -11.5
OC[C@@H]1CN(Cc2ccccc2)C[C@H](n2cnc3c(NCc4ccco4)ncnc32)O1 | 101.1* | -0.4 | 8.5 | -29.0 | 0.9 | -5.0
CN(C)c1ccc(/C=C/c2cccc[n+]2[O-])cc1 | 12.4 | 4.5 | · | -215.6 | · | -20.3
CCOc1ccc(-n2nnnc2-c2nc3ccccc3s2)cc1 | · | · | 90.0* | · | · | ·
Clc1ccccc1CN1CCSCC1 | 47.1* | -0.1 | 2.1 | -4.9 | -3.2 | -7.2
COc1ccc(C#Cc2ccc([C@H]3[C@@H](CO)N4CCCCN(C)C[C@H]34)cc2)cc1 | -25.3 | -13.7 | 3.2 | 79.9* | 0.6 | 11.5
C[C@H](CO)N1C[C@H](C)[C@@H](CN(C)C(=O)C2CCC2)Oc2cc(-c3ccc(F)cc3)ccc2S1(=O)=O | -14.1 | · | 0.0 | · | · | ·
COCCNC(=O)[C@H]1[C@H](CO)[C@H]2Cn3c(cccc3=O)[C@@H]1N2Cc1cc(F)ccc1F | -0.7 | -2.3 | 21.8 | 1.7 | 1.6 | 9.8
O=C(c1cc(O)c(O)c([N+](=O)[O-])c1)c1ccccc1F | -2.4 | 25.7* | · | -11.4 | 4.0 | 3.7
Oc1cccc(C=NNc2ccccn2)c1 | 10.9 | 4.8 | 20.0 | -13.1 | 1.5 | 6.1
CCc1nc(NCCCn2ccnc2)c2oc3ccccc3c2n1 | -0.1 | · | · | · | · | -0.3
COc1ccc(N2CCN(C(=O)CN3CCN(c4nc(-c5ccc(F)cc5)cs4)CC3)CC2)cc1 | 11.4 | 27.0* | · | -7.1 | 2.9 | -0.1
CC(C)NC(=O)N(C)C[C@H]1OCc2ccccc2-c2c(n(C)c3ccccc23)C(=O)N([C@@H](C)CO)C[C@@H]1C | -5.1 | -2.1 | 2.7 | 8.1 | 0.9 | -2.9
O=C(C[C@H]1CC[C@@H]2[C@H](COC[C@H](O)CN2C(=O)c2ccc(F)cc2)O1)Nc1ccc(-c2ccccc2)cc1 | 2.5 | 4.1 | -25.7 | -11.7 | 0.0 | -4.4
C/C=C/c1ccc2c(c1)O[C@H](CN(C)Cc1cccc(F)c1)[C@@H](C)CN([C@H](C)CO)S2(=O)=O | -6.8 | 6.1 | 17.4 | 0.5 | 0.5 | 3.4
CC1CCN(C2=C(NS(=O)(=O)c3ccc(Cl)cc3)C(=O)c3ccccc3C2=O)CC1 | 4.9 | 14.4 | 4.8 | -3.2 | 12.5 | -8.7
O=C1c2ccccc2C(=O)N1CCC(c1ccc(F)cc1)c1ccco1 (stereo not drawn) | -5.2 | · | 42.7* | · | · | -2.3
SMILES | PGC1a acetyl inh | MLL AF4-AF9 inh | GSIS activator | RAD52 inh | ERAP1 inh | RAD54 branch
CCN1/C(=C/c2ccc3cc(C)ccc3[n+]2CC)Sc2cc(C)c(C)cc21 | 27.3 | 17.5 | -50.2 | i | 32.6* | ·
CCn1cc(S(=O)(=O)NCCc2ccc(OC)c(OC)c2)cn1 | · | -1.2 | 48.3* | -11.3 | -2.5 | -7.7
COC(=O)c1cccc(N2CCCC2=O)c1 | 9.7 | -0.4 | · | -1.3 | -0.1 | 1.5
Cc1noc(C)c1S(=O)(=O)Nc1ccc2c(c1)CC(=O)N([C@@H](C)CO)C[C@@H](C)[C@@H](CN(C)Cc1ccc(C(=O)Nc3ccccc3N)cc1)O2 | 6.2 | 2.1 | -13.1 | -19.6 | 0.0 | ·
Cc1ccc(/C=N/n2c(-c3ccccc3)n[nH]c2=S)cc1 | -5.4 | -6.5 | -6.9 | -3.0 | -0.8 | 0.7
C[C@H](CO)N1C[C@H](C)[C@H](CN(C)Cc2ccc(-c3ccccc3)cc2)Oc2ccc(NC(=O)CCCN(C)C)cc2CC1=O | 9.6 | 2.9 | -4.8 | 52.8* | 2.3 | 2.0
CNC[C@H]1OCCCC[C@@H](C)Oc2ccc(NS(=O)(=O)c3ccc(Cl)cc3)cc2C(=O)N([C@@H](C)CO)C[C@H]1C | -18.6 | 1.3 | 7.7 | -71.9 | -14.0 | -4.4
Cc1c(OCC(=O)NCc2ccccn2)ccc2c3c(c(=O)oc12)CCCC3 | -6.8 | -0.9 | 41.1* | -17.7 | 2.3 | -1.2
CCc1c(C)c2cc(Cl)c(O)c(CN3CCCC3)c2oc1=O | 4.3 | -4.1 | 31.6 | 11.1 | 36.5* | -18.9
CCN(CC)CCOc1ccc(/C(=C(\Cl)c2ccccc2)c2ccccc2)cc1 | -79.9 | 31.6* | 455.9 | 26.7 | 23.2 | 14.6
Cc1csc2nc3cc(C(N)=O)ccc3c(=O)n12 | 0.3 | 54.5* | 39.3 | -11.0 | -6.0 | -6.9
CCNc1nc(NC(C)C)nc(NC(C)(C)C)n1 | · | 1.3 | 31.4 | -8.0 | -1.8 | ·
CN(C)CCCN1c2ccccc2Sc2ccc3ccccc3c21 | -4.4 | 30.5* | -26.3 | 21.5 | -0.2 | ·
COc1ccc(CCNS(=O)(=O)c2cn(C)nc2C)cc1OC | · | -0.1 | 20.6 | 3.2 | -0.8 | -1.5
CC(=O)N1[C@H](CO)[C@H](c2ccccc2)C12CN(C(=O)Cc1ccccc1)C2 | 3.4 | -2.5 | -8.7 | -7.5 | -3.2 | ·
COc1ccc2c3c(n(C)c2c1)[C@H](CO)N(C(=O)CN(C)C)CC31CN(S(C)(=O)=O)C1 | · | 2.7 | 35.6 | -5.4 | -1.3 | ·
